From PubChem BioAssay (EPA / NIEHS) come the findings set out here.

By AC50 is commonly meant the concentration giving half of the maximal activity seen.

Where “and” joins values, the source holds several entries; their conditions need not be identical. Equal entries are not always repeated. Some compounds were tested as several samples or in several runs, with calls that do not always agree. Calls of active or inactive are those of the source. Rule for the calls: active = hit-call score of the fitted dose curve at least 0.9, where 1 is the maximum; inactive = score below 0.9.

Assay [1] has as its target Nuclear respiratory factor 1 (Homo sapiens) (UniProt Q16656). As to the kind of experiment: ATG_NRF1_CIS: Attagene CIS-FACTORIAL HepG2 Assay for human Nuclear Respiratory Factor 1 (NRF1) Orphan Gene (AID 2282987). The following applies: HepG2 NRF1 cis-element reporter, Attagene multiplex; actives raise or lower the signal. The gist of the method: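 Transcriptional reporter readout, one component of a 52-endpoint multiplexed HepG2 panel. Exposure 24 h; mRNA detected via RT-PCR and fluorescent capillary electrophoresis; fitting in both directions against DMSO.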

The nature of assay [2]: ATG_NFI_CIS: Attagene CIS-FACTORIAL HepG2 Assay for human Nuclear Factor I (NFI) (AID 2282989). The following applies: HepG2 cis-regulatory reporter, NFI response element transcription; actives raise or lower the signal. In short, it runs like this:
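Cells: human liver HepG2, transiently transfected with promoter-regulated reporter transcription units. Exposure 24 h. Detection: fluorescent RT-PCR products separated by capillary electrophoresis, normalised to DMSO negative control.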

The nature of assay [3]: ATG_NRF2_ARE_CIS: Attagene CIS-FACTORIAL HepG2 Assay for human Nuclear Factor Erythroid 2 Related Factor 2 (NFR2) response to Antioxidant Response Elements (ARE) (AID 2282992).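 For AC50: reporter mRNA level measured by RT-PCR and capillary electrophoresis fluorescence.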 The following applies: HepG2 Attagene ARE/NRF2 reporter, transcription factor activity; actives raise or lower the signal. The gist of the method:
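Transient MRTU transfection of HepG2; 24 h compound exposure; TriZol RNA, RT with oligo(dT), PCR, 6-FAM primer extension, HpaI cut, CE. Bidirectional fit vs DMSO.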

Assay [4] can be described thus: ATG_Oct_MLP_CIS: Attagene CIS-FACTORIAL HepG2 Assay for human Octamer-Binding Transcription Factor (Oct) (AID 2282993). The following applies: HepG2 Attagene cis-factorial Oct reporter, mRNA; actives raise or lower the signal. In short, it runs like this:
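HepG2, transient MRTU transfection, cis promoter elements; 24 h dosing; RT-PCR/CE fluorescence read-out of reporter mRNA; fit both directions vs DMSO.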

Assay [5] concerns the target Cellular tumor antigen p53 (Homo sapiens) (UniProt P04637). As to the kind of experiment: ATG_p53_CIS: Attagene CIS-FACTORIAL HepG2 Assay for human p53 Transcription Factor (AID 2282994). The following applies: HepG2 p53 cis-element reporter, Attagene mRNA; actives raise or lower the signal. In short, it runs like this: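 HepG2, transient MRTU transfection (cis promoter elements, endogenous TFs); 24 h dosing; RNA isolation, RT-PCR, 6-FAM primer extension, HpaI digest, CE fluorescence; bidirectional fit vs DMSO.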

A short description of assay [6]: BSK_3C_TissueFactor: BioMAP Diversity Plus: 3C Assay for Tissue Factor Biomarker Activity (AID 2282997). The following applies: BioMAP 3C HUVEC, tissue factor biomarker readout; actives raise or lower the signal. In short, it runs like this:
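Endothelial monolayers (human umbilical vein, primary) are dosed, incubated 24 h, and assayed for Tissue Factor by ELISA; DMSO serves as negative control for bidirectional fitting.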

A short description of assay [7]: BSK_3C_uPAR: BioMAP Diversity Plus: 3C Assay for Urokinase-type plasminogen activator receptor (uPAR) Biomarker Activity (AID 2282998). The following applies: BioMAP 3C HUVEC, uPAR biomarker ELISA; actives raise or lower the signal. The gist of the method:
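A multiplexed primary-cell system built on human umbilical vein endothelium was used, with chemical present for 24 h before reading. Cell-surface uPAR was detected by ELISA; signal change in either direction counted against DMSO.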

Assay [8] in a line: BSK_3C_VCAM1: BioMAP Diversity Plus: 3C Assay for Vascular cell adhesion molecule 1 (VCAM1) Biomarker Activity (AID 2282999). The following applies: BioMAP 3C HUVEC, VCAM1 ELISA, cytokine-stimulated; actives raise or lower the signal. The gist of the method: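 Human umbilical vein endothelial cells were dosed with compound for 24 h, after which cell-surface VCAM-1 was quantified by ELISA. Bidirectional curve fitting used DMSO as negative control and activity baseline.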
(In general: In an ELISA, binding on a coated surface is turned into a signal by an enzyme label.)

Assay [9] is described as follows: ATG_NF_kB_CIS: Attagene CIS-FACTORIAL HepG2 Assay for human Nuclear Factor Kappa B (NF-kB) (AID 2282991). The following applies: HepG2 Attagene cis-factorial NF-kB reporter mRNA; actives raise or lower the signal. In short, it runs like this:
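HepG2, transient multi-reporter transfection, cis promoter elements (endogenous TFs). 24 h exposure. Total RNA → RT → PCR → 6-FAM label → HpaI → CE. Gain/loss vs DMSO.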

Chain of Cellular tumor antigen p53 (Homo sapiens) (P04637 whole entry, looked up): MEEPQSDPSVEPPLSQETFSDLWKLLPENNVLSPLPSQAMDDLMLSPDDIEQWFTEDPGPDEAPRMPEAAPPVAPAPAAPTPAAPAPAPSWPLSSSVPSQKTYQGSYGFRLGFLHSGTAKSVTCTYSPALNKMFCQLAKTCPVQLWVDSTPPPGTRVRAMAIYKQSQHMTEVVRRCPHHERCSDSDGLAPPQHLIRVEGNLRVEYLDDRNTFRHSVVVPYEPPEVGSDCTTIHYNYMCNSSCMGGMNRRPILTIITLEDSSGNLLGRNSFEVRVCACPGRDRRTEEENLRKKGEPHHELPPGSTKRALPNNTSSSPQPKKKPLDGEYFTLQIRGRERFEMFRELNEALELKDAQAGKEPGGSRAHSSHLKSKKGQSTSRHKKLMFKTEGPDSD
Chain of Nuclear respiratory factor 1 (Homo sapiens) (Q16656 whole entry, looked up): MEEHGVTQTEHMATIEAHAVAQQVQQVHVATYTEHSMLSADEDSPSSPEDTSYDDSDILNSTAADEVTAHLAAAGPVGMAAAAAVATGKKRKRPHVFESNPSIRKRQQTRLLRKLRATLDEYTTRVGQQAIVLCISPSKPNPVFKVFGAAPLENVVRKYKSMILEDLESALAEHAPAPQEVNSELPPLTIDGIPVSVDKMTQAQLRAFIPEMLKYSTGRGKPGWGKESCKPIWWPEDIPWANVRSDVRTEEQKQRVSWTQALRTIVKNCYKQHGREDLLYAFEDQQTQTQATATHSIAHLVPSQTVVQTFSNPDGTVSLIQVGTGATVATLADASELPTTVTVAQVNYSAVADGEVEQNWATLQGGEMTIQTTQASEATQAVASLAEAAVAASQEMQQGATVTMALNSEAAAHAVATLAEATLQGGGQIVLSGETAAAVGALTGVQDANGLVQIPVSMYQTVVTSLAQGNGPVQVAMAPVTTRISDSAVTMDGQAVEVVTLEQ

For `Cc1cc(C)cc(O)c1`, the outcome in assay [1], in assay [2], in assay [3], in assay [4] and in assay [5] was inactive.
Consider `COC(=O)CCC(F)(F)C(F)(F)C(F)(F)C(F)(F)F`, for which the molecule was classed as inactive in [1], in assay [2], in assay [3], in [4], in assay [5] and in [6]. In addition, the result in [7] and in assay [8] was inactive.
For the molecule `FC(F)(F)C(F)(F)C(F)(F)C(F)(F)C(F)(F)C(F)(F)CCS`, the call in assay [1], in [2], in [9], in assay [3], in [4] and in [5] was inactive. The result in assay [6], in assay [7] and in [8] was inactive.
For `O=C(O)C=C(C(F)(F)F)C(F)(F)F`, the molecule was called inactive in assay [1], in [2], in [4], in assay [5], in assay [6] and in [7]. Also, the AC50 is 1.89 µM (active) and 3.02 µM (active) in assay [3]; 22.4 µM (active) and 8.91 µM (active) in assay [8].
Regarding `CCc1ccc(C(c2ccc(CC)cc2)C(Cl)Cl)cc1`, the molecule was called inactive in assay [1], in assay [2], in assay [4], in assay [5] and in [6]. The half-maximal activity concentration (AC50) in [3] was 56.5 µM (active); in assay [7] it was 12.2 µM (active); in [8] it was 27.4 µM (active).
As to `Oc1ccc(Nc2ccccc2)cc1`, the molecule was classed as inactive in [1], in assay [2], in assay [4], in assay [5], in [6] and in assay [7]. Moreover, the half-maximal activity concentration (AC50) in assay [3] was 43.9 µM (active); in assay [8] it was 20 µM (active).
On to `C=C(C)C(=O)OCCC(F)(F)C(F)(F)C(F)(F)C(F)(F)C(F)(C(F)(F)F)C(F)(F)F`, for which the molecule was called inactive in [1], in [2], in [3], in assay [4], in [5] and in assay [6]. The result in [7] and in [8] was inactive.
With `Cc1ccc(S(=O)(=O)OCC(F)(F)C(F)(F)C(F)(F)C(F)(F)C(F)(F)C(F)F)cc1`, the result in [1], in assay [2], in assay [9], in assay [3], in [4] and in assay [5] was inactive. Also, the result in assay [6], in [7] and in assay [8] was inactive.
Consider `CC(=O)Nc1ccc(N=Nc2cc(C)ccc2O)cc1`, for which the AC50 was 27.1 µM (active) in [1], 1.42 µM (active) in assay [3] and 2.69 µM (active) in assay [8]. Further, the result in assay [2], in [4], in assay [5], in [6] and in assay [7] was inactive.
In the case of `CCCCCCOC(=O)c1ccccc1O`, the molecule was classed as inactive in assay [1], in assay [2], in assay [9], in [3], in assay [4] and in assay [5]. Besides, the AC50 in assay [6] was 48 µM (active) and 38.5 µM (active); in [7], 24.5 µM (active) and 41.1 µM (active); in [8], 38.1 µM (active) and 37.2 µM (active).
Consider `C=C(C)C(=O)OCC(F)(F)C(F)(F)C(F)(F)C(F)(F)C(F)(F)C(F)(F)C(F)(F)F`, for which the call in [1], in assay [2], in assay [9], in assay [3], in assay [4] and in assay [5] was inactive. Besides, the result in assay [6], in assay [7] and in assay [8] was inactive.
For `FC(F)(Br)C(F)(F)C(F)(F)C(F)(F)C(F)(F)C(F)(F)Br`, the outcome in [1], in assay [2], in [9], in [3], in assay [4] and in [5] was inactive. Further, the outcome in [6], in assay [7] and in assay [8] was inactive.
Regarding `Nc1cc(Cl)c(N)c(Cl)c1`, the molecule was classed as inactive in assay [1], in assay [2], in assay [4] and in assay [5]. Moreover, the AC50 in assay [3] was 9.89 µM (active).
Regarding `O=C(C=Cc1ccccc1)OCC=Cc1ccccc1`, the call in assay [1], in assay [2], in assay [4] and in assay [5] was inactive. Moreover, the AC50 in assay [3] is 2.64 µM (active).
Regarding `N=C(N)C(F)(F)C(F)(F)C(F)(F)C(F)(F)C(F)(F)C(F)(F)C(F)(F)F`, the call in assay [1], in [4], in assay [6] and in assay [7] was inactive. Also, the AC50 in assay [2] is 271 µM (active); in assay [3] it was 125 µM (active); in [5], 88.9 µM (active); in assay [8], 24.1 µM (active) and 15 µM (active).
For the molecule `CCCCCCCCC(F)(F)C(F)(F)C(F)(F)C(F)(F)C(F)(F)C(F)(F)F`, the molecule was classed as inactive in [1], in [3], in assay [5], in assay [6], in assay [7] and in assay [8]. Also, the AC50 was 36 µM (active) in assay [2] and 89.3 µM (active) in assay [4].
Regarding `O=C(O)C(F)(F)C(F)(F)C(F)(F)C(F)(F)C(F)(F)C(F)(F)C(F)(F)C(F)(F)C(F)(F)C(F)F`, the result in [1], in assay [2], in assay [9], in [4], in [5] and in assay [6] was inactive. For the same molecule, the result in assay [7] and in assay [8] was inactive. Moreover, the AC50 in [3] was 26.3 µM (active); in [8], 45.2 µM (active).
For the molecule `CCCCCCOC(=O)c1ccccc1`, the call in assay [1], in [2], in assay [3], in assay [4] and in assay [5] was inactive.
Take `CCCCCCC(C)OC(=O)CCCCC(=O)OC(C)CCCCCC` (stereo not drawn): the molecule was called inactive in assay [1], in [2], in assay [9], in assay [3], in assay [4] and in assay [5]. Further, the outcome in [6], in assay [7] and in assay [8] was inactive.
Consider `CCc1c(Br)c(Br)c(Br)c(Br)c1Br`, for which the call in [1], in [2], in [9], in [3], in assay [4] and in assay [5] was inactive. For the same molecule, the result in assay [8] was inactive. For the same molecule, the figures for the AC50 in assay [6] and in assay [7] were 4.73 µM (active) and 20 µM (active), respectively.
For `O=C(O)C(F)(F)C(F)(F)C(F)(F)C(F)(F)C(F)(F)C(F)(F)C(F)(F)C(F)(F)C(F)(F)C(F)(F)C(F)(F)C(F)(F)C(F)(F)F`, the molecule was called inactive in assay [1], in [2], in assay [4], in [5], in assay [6] and in [7]. The result in [8] was inactive. Besides, the values for the concentration at half-maximal activity (AC50) in assay [9] and in assay [3] were 26.2 µM (active) and 26.1 µM (active), respectively.
As to `CS(C)(=O)=O`, the molecule was called inactive in [1], in assay [2], in assay [9], in assay [4], in assay [5] and in assay [6]. The result in assay [7] and in [8] was inactive. For the same molecule, the AC50 in [3] was 27.5 µM (active).
Take `CCCCCC=O`: the molecule was classed as inactive in assay [1], in assay [2], in assay [3], in assay [4] and in [5].
Regarding `C=C(C)C(=O)OCC(F)(F)C(F)(F)C(F)(F)F`, the outcome in [1], in [2], in assay [3], in assay [4], in [5] and in [6] was inactive. For the same molecule, the outcome in [7] and in assay [8] was inactive.
Consider `C1COCCN1`, for which the molecule was called inactive in assay [1], in [2], in [3], in [4] and in assay [5].
